Reference: publication PMC7862700, “An all-to-all approach to the identification of sequence-specific readers for epigenetic DNA modifications on cytosine”

Molecular target: T1, ELF5 (Homo sapiens, UniProt Q9UKW6-2 1-255)
T1 sequence: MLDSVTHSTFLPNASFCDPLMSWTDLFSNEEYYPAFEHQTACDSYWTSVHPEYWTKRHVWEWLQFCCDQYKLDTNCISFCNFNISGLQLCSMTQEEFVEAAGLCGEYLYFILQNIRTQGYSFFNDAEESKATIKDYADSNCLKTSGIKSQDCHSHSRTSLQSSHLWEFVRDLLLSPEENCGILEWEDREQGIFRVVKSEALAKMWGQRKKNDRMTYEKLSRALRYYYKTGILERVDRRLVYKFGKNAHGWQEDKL
Experiment: DAPPL (digital affinity profiling via proximity ligation, sequencing); 10 mM Tris-HCl pH 7.5, 50 mM NaCl, 1 mM DTT, 4% glycerol, room temperature, 30 min; GST-TFs on glutathione beads, 16-mer random dsDNA library, 0.1% formaldehyde crosslink after washing; high values mean tight binding
Details: protein: recombinant; tags: N-terminal GST; dsDNA, one strand shown
In short: (§1)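 Human transcription factors carrying a GST fusion were produced in yeast, bound to glutathione beads, tagged with DNA barcodes and pooled together with a tag-only sample. Each pool was held with 200 nmole of a random double-stranded 16-mer DNA library in Tris/NaCl/DTT/glycerol buffer for 30 min at room temperature, then washed, crosslinked in 0.1% formaldehyde, proximity-ligated with BsaI/T4 ligase (1 h, 37 °C), PCR-amplified and sequenced on an Illumina NextSeq500. Binding signal is the read frequency of each hexamer for a given factor divided by its frequency in the tag-only sample.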

Sequence | binding signal
TTACAC | 1.19 fold enrichment (6-mer frequency, TF over GST control)
TATATC | 1.66 fold enrichment (6-mer frequency, TF over GST control)
TAAAAT | 1.15 fold enrichment (6-mer frequency, TF over GST control)
CCATAA | 1.1 fold enrichment (6-mer frequency, TF over GST control)
AACCCT | 1.28 fold enrichment (6-mer frequency, TF over GST control)
AATCTG | 1.37 fold enrichment (6-mer frequency, TF over GST control)
TTTTAT | 1.3 fold enrichment (6-mer frequency, TF over GST control)
TTTCGA | 1.42 fold enrichment (6-mer frequency, TF over GST control)
CTTAGT | 1.13 fold enrichment (6-mer frequency, TF over GST control)
CATCCT | 2.13 fold enrichment (6-mer frequency, TF over GST control)
ATCCTG | 1.84 fold enrichment (6-mer frequency, TF over GST control)
ACTACG | 1.33 fold enrichment (6-mer frequency, TF over GST control)
TTCGAA | 1.14 fold enrichment (6-mer frequency, TF over GST control)
AACCTT | 1.33 fold enrichment (6-mer frequency, TF over GST control)
TACCTT | 1.49 fold enrichment (6-mer frequency, TF over GST control)
CCTTCC | 3.65 fold enrichment (6-mer frequency, TF over GST control)
CTTATC | 1.17 fold enrichment (6-mer frequency, TF over GST control)
CCTACG | 1.43 fold enrichment (6-mer frequency, TF over GST control)
TACATG | 1.16 fold enrichment (6-mer frequency, TF over GST control)
CTGCGA | 1.28 fold enrichment (6-mer frequency, TF over GST control)

Sequence | binding signal
GGACCT | 1.27 fold enrichment (6-mer frequency, TF over GST control)
GAATAA | 1.05 fold enrichment (6-mer frequency, TF over GST control)
TATGCT | 1.29 fold enrichment (6-mer frequency, TF over GST control)
TCTCTA | 1.21 fold enrichment (6-mer frequency, TF over GST control)
ATTCTC | 1.26 fold enrichment (6-mer frequency, TF over GST control)
ACTCCG | 1.32 fold enrichment (6-mer frequency, TF over GST control)
ACACTT | 2.02 fold enrichment (6-mer frequency, TF over GST control)
CTTTAT | 1.13 fold enrichment (6-mer frequency, TF over GST control)
GCTTCT | 1.56 fold enrichment (6-mer frequency, TF over GST control)
CTTCGG | 1.41 fold enrichment (6-mer frequency, TF over GST control)
TTATTT | 1.43 fold enrichment (6-mer frequency, TF over GST control)
CCTGAC | 1.63 fold enrichment (6-mer frequency, TF over GST control)
ATCCCT | 1.37 fold enrichment (6-mer frequency, TF over GST control)
TTTGCT | 1.16 fold enrichment (6-mer frequency, TF over GST control)
ACCTGC | 1.39 fold enrichment (6-mer frequency, TF over GST control)
TATCCG | 3.31 fold enrichment (6-mer frequency, TF over GST control)
TTAAAG | 1.13 fold enrichment (6-mer frequency, TF over GST control)
TTCTGA | 1.26 fold enrichment (6-mer frequency, TF over GST control)
ACAAAT | 1.13 fold enrichment (6-mer frequency, TF over GST control)
ACAGCT | 1.12 fold enrichment (6-mer frequency, TF over GST control)

Molecular target: T2, ETV3 (Homo sapiens, UniProt P41162-2 1-143)
T2 sequence: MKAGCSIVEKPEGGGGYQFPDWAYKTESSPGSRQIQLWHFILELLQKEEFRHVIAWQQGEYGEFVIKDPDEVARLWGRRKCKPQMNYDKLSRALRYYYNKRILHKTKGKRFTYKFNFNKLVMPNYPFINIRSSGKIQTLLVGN
Experiment: as above
Details: protein: recombinant; tags: N-terminal GST; dsDNA, one strand shown
In short: as §1

Sequence | binding signal
TTACAC | 1.15 fold enrichment (6-mer frequency, TF over GST control)
TATATC | 1.68 fold enrichment (6-mer frequency, TF over GST control)
TAAAAT | 1.17 fold enrichment (6-mer frequency, TF over GST control)
CCATAA | 1.25 fold enrichment (6-mer frequency, TF over GST control)
AACCCT | 1.27 fold enrichment (6-mer frequency, TF over GST control)
AATCTG | 1.43 fold enrichment (6-mer frequency, TF over GST control)
TTTTAT | 1.45 fold enrichment (6-mer frequency, TF over GST control)
TTTCGA | 1.41 fold enrichment (6-mer frequency, TF over GST control)
CTTAGT | 1.31 fold enrichment (6-mer frequency, TF over GST control)
CATCCT | 1.86 fold enrichment (6-mer frequency, TF over GST control)
ATCCTG | 1.61 fold enrichment (6-mer frequency, TF over GST control)
ACTACG | 1.35 fold enrichment (6-mer frequency, TF over GST control)
TTCGAA | 1.03 fold enrichment (6-mer frequency, TF over GST control)
AACCTT | 1.28 fold enrichment (6-mer frequency, TF over GST control)
TACCTT | 1.29 fold enrichment (6-mer frequency, TF over GST control)
CCTTCC | 2.88 fold enrichment (6-mer frequency, TF over GST control)
CTTATC | 1.15 fold enrichment (6-mer frequency, TF over GST control)
CCTACG | 1.38 fold enrichment (6-mer frequency, TF over GST control)
TACATG | 1.33 fold enrichment (6-mer frequency, TF over GST control)
CTGCGA | 1.32 fold enrichment (6-mer frequency, TF over GST control)

Sequence | binding signal
GGACCT | 1.32 fold enrichment (6-mer frequency, TF over GST control)
GAATAA | 1.06 fold enrichment (6-mer frequency, TF over GST control)
TATGCT | 1.32 fold enrichment (6-mer frequency, TF over GST control)
TCTCTA | 1.3 fold enrichment (6-mer frequency, TF over GST control)
ATTCTC | 1.17 fold enrichment (6-mer frequency, TF over GST control)
ACTCCG | 1.51 fold enrichment (6-mer frequency, TF over GST control)
ACACTT | 1.66 fold enrichment (6-mer frequency, TF over GST control)
CTTTAT | 1.19 fold enrichment (6-mer frequency, TF over GST control)
GCTTCT | 1.4 fold enrichment (6-mer frequency, TF over GST control)
CTTCGG | 1.55 fold enrichment (6-mer frequency, TF over GST control)
TTATTT | 1.41 fold enrichment (6-mer frequency, TF over GST control)
CCTGAC | 1.44 fold enrichment (6-mer frequency, TF over GST control)
ATCCCT | 1.21 fold enrichment (6-mer frequency, TF over GST control)
TTTGCT | 1.24 fold enrichment (6-mer frequency, TF over GST control)
ACCTGC | 1.44 fold enrichment (6-mer frequency, TF over GST control)
TATCCG | 2.57 fold enrichment (6-mer frequency, TF over GST control)
TTAAAG | 1.21 fold enrichment (6-mer frequency, TF over GST control)
TTCTGA | 1.37 fold enrichment (6-mer frequency, TF over GST control)
ACAAAT | 1.1 fold enrichment (6-mer frequency, TF over GST control)
ACAGCT | 1.14 fold enrichment (6-mer frequency, TF over GST control)

Molecular target: ETV6 (Homo sapiens, UniProt P41212 1-452)
Sequence (P41212 whole entry): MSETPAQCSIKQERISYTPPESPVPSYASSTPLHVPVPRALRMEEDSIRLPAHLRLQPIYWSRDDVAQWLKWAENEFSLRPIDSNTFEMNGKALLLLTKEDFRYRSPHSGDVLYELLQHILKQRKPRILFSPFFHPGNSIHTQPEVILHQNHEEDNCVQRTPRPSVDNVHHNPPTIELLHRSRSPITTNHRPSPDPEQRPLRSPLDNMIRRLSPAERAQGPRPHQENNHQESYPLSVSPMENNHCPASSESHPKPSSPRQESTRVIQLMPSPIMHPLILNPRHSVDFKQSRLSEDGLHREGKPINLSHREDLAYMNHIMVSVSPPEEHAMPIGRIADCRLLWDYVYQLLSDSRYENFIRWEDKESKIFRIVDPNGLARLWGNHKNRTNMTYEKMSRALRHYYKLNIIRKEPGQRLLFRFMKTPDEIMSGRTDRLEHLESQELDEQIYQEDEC
Experiment: as above
Details: protein: recombinant; tags: N-terminal GST; dsDNA, one strand shown
In short: as §1

Sequence | binding signal
TTACAC | 1.2 fold enrichment (6-mer frequency, TF over GST control)
TATATC | 1.5 fold enrichment (6-mer frequency, TF over GST control)
TAAAAT | 1.18 fold enrichment (6-mer frequency, TF over GST control)
CCATAA | 1.21 fold enrichment (6-mer frequency, TF over GST control)
AACCCT | 1.33 fold enrichment (6-mer frequency, TF over GST control)
AATCTG | 1.4 fold enrichment (6-mer frequency, TF over GST control)
TTTTAT | 1.36 fold enrichment (6-mer frequency, TF over GST control)
TTTCGA | 1.33 fold enrichment (6-mer frequency, TF over GST control)
CTTAGT | 1.24 fold enrichment (6-mer frequency, TF over GST control)
CATCCT | 1.65 fold enrichment (6-mer frequency, TF over GST control)
ATCCTG | 1.48 fold enrichment (6-mer frequency, TF over GST control)
ACTACG | 1.32 fold enrichment (6-mer frequency, TF over GST control)
TTCGAA | 1.15 fold enrichment (6-mer frequency, TF over GST control)
AACCTT | 1.27 fold enrichment (6-mer frequency, TF over GST control)
TACCTT | 1.5 fold enrichment (6-mer frequency, TF over GST control)
CCTTCC | 2.74 fold enrichment (6-mer frequency, TF over GST control)
CTTATC | 1.1 fold enrichment (6-mer frequency, TF over GST control)
CCTACG | 1.61 fold enrichment (6-mer frequency, TF over GST control)
TACATG | 1.24 fold enrichment (6-mer frequency, TF over GST control)
CTGCGA | 1.29 fold enrichment (6-mer frequency, TF over GST control)

Sequence | binding signal
GGACCT | 1.34 fold enrichment (6-mer frequency, TF over GST control)
GAATAA | 1.16 fold enrichment (6-mer frequency, TF over GST control)
TATGCT | 1.24 fold enrichment (6-mer frequency, TF over GST control)
TCTCTA | 1.21 fold enrichment (6-mer frequency, TF over GST control)
ATTCTC | 1.23 fold enrichment (6-mer frequency, TF over GST control)
ACTCCG | 1.47 fold enrichment (6-mer frequency, TF over GST control)
ACACTT | 1.95 fold enrichment (6-mer frequency, TF over GST control)
CTTTAT | 1.23 fold enrichment (6-mer frequency, TF over GST control)
GCTTCT | 1.45 fold enrichment (6-mer frequency, TF over GST control)
CTTCGG | 1.27 fold enrichment (6-mer frequency, TF over GST control)
TTATTT | 1.4 fold enrichment (6-mer frequency, TF over GST control)
CCTGAC | 1.6 fold enrichment (6-mer frequency, TF over GST control)
ATCCCT | 1.23 fold enrichment (6-mer frequency, TF over GST control)
TTTGCT | 1.14 fold enrichment (6-mer frequency, TF over GST control)
ACCTGC | 1.66 fold enrichment (6-mer frequency, TF over GST control)
TATCCG | 2.38 fold enrichment (6-mer frequency, TF over GST control)
TTAAAG | 1.19 fold enrichment (6-mer frequency, TF over GST control)
TTCTGA | 1.3 fold enrichment (6-mer frequency, TF over GST control)
ACAAAT | 1.17 fold enrichment (6-mer frequency, TF over GST control)
ACAGCT | 1.08 fold enrichment (6-mer frequency, TF over GST control)
